Experimental data reported in PubChem BioAssay (NCATS).
Values joined by “and” are separate entries in the source; they are usually repeats but may differ in a detail not shown here. Equal entries are not always repeated. Records with an inconclusive call do not appear. Active and inactive are the calls of the source. Unless noted, calls come from the whole dose curve; as a rule, active = well fitted curve in the direction sought with a large enough effect; inconclusive = small, poorly fitted or top-dose-only effect, or another doubt; inactive = no such curve, though single readings can be large; an effect the other way counts as inactive or inconclusive.

Tests used:
[1] = Cell Viability - BJ (AID 421; calls by dose curve;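 note: potency is the fitted concentration of half-maximal effect; cells exposed to compound for 40 hours at 37 °C before readout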); conditions: BJ fibroblast viability, qHTS
How it was run: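 Cytotoxicity in human BJ foreskin fibroblasts is scored as loss of cellular ATP after a 40-hour exposure, measured by luciferase luminescence. Controls are DMSO and 100 uM tamoxifen.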

[2] = Cell Viability - Jurkat (AID 426;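 active = dose-dependent loss of cell ATP signal giving a full or clear fitted curve, ranked by lower potency value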;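 note: potency is the fitted concentration of half-maximal effect; cells exposed to compound for 40 hours at 37 °C before ATP read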); conditions: qHTS
How it was run: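 Cells of the human T-cell leukemia line Jurkat (E6-1) are seeded at 5000 per well, treated with compound across a concentration range for 40 hours at 37 °C, then lysed with CellTiter-Glo; luminescence reports ATP.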

[3] = Cell Viability - MRC5 (AID 434; calls by dose curve;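 note: potency is the fitted concentration of half-maximal effect; potency reflects cytotoxicity seen as loss of intracellular ATP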); conditions: MRC5 lung fibroblast viability, qHTS
How it was run: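 ATP luminescence read-out (CellTiter-Glo, 20 min RT) after 40 hr, 37 °C compound exposure of 1500 MRC5 cells/well. Data normalized to DMSO (basal) and 100 uM tamoxifen (100% inhibition); AC50 from standard Hill equation.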

[4] = Cell Viability - SK-N-SH (AID 435; calls by dose curve;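 note: potency is the fitted concentration of half-maximal effect; compound exposure lasted 40 h at 37 °C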); conditions: SK-N-SH neuroblastoma cell viability qHTS
How it was run: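 CellTiter-Glo ATP luminescence, 20 min RT read; cells pre-plated 5 hr, compound 40 hr at 37 °C, 1500 cells/well, complete medium. Normalized DMSO = 0, 100 uM tamoxifen = 100% inhibition; Hill-fit AC50.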

[5] = Cell Viability - Renal Proximal Tubule (AID 545); conditions: renal proximal tubule cells viability; activity change, negative = cytotoxicity: at 91.7 µM (top of the series) unless noted; note: nearly all actives have a fitted effect of over 40% in size; note: potency is the fitted concentration of half-maximal effect;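 for activity change, negative = cytotoxicity: 0% = DMSO only and -100% = 100 µM tamoxifen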
How it was run: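 Rat kidney proximal tubule cells, freshly isolated; 1000 cells/well, 5 hr settle, compound 40 hr 37 °C. CellTiter-Glo 20 min RT, luminescence read. AC50 by standard Hill fit.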

[6] = Cell Viability - Mesenchymal (AID 546); conditions: mesenchymal cells viability, qHTS; activity change, negative = cytotoxicity: at 91.7 µM (top of the series);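 note: cells exposed to compound for 40 hours before reading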; note: potency is the fitted concentration of half-maximal effect;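 for activity change, negative = cytotoxicity: 0% = DMSO only and -100% = 100 µM tamoxifen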
How it was run: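 Human renal mesenchymal cells (glomerulus-derived), 1000 cells/well, 5 hr 37 °C pre-incubation; compound 40 hr, 37 °C; CellTiter-Glo, 20 min RT; luminescence; AC50 via Hill equation.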

[7] = Cellular Toxicity (caspase-3) HUV-EC-C (AID 656);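 note: 0% = DMSO basal and 100% = 100 µM tamoxifen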
How it was run: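 Luminescent caspase-3/7 activation (aminoluciferin substrate cleavage) in HUV-EC-C cells after 16 hr compound exposure, 37°C. Signal normalized to DMSO basal and 100 uM tamoxifen as 100%; AC50 from concentration-response fitted with the Hill equation.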

[8] = Cellular Toxicity (caspase-3) N2a (AID 665);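 note: compound exposure lasted 16 h at 37 °C before readout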
How it was run: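 Caspase-3/7 activation, measured as increased luminescence from aminoluciferin release, is quantified in mouse N2a cells exposed to compounds for 16 h. Values are normalized to DMSO and 10 uM staurosporine, with AC50 derived by Hill modelling.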

[9] = target: Cytochrome P450 3A4 (Homo sapiens) (UniProt P08684); assay: qHTS Assay for Inhibitors and Substrates of Cytochrome P450 3A4 (AID 884); note: nearly all actives have a fitted effect of over 50% in size; note: potency is the fitted concentration of half-maximal effect
How it was run: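 Luminescent readout of luciferin produced by CYP3A4 (20 nM) dealkylation of Luciferin-PPXE, 25 uM (its KM). NADPH-driven reaction ran 60 min at RT after 10 min compound preincubation; data scaled to 57 uM ketoconazole as 100% inhibition.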

[10] = Cell Viability - LYMP1-003 - Assay at 24 hr (AID 963); note: potency is the fitted concentration of half-maximal effect
How it was run: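 Cytotoxicity is scored as a concentration-dependent fall in ATP-linked luciferase signal in human lymphoblastoid LYMP1-003 cells treated 24 hr at 37 C in complete culture medium.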

[11] = Cell Viability - LYMP2-003 (AID 965);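 note: cells exposed to compounds for 24 h before reading; nearly all actives have a fitted effect of over 50% in size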; note: potency is the fitted concentration of half-maximal effect;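 for activity change, negative = cytotoxicity: 0% = DMSO only and full effect = 92 µM tetraoctylammonium bromide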
How it was run: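 CellTiter-Glo luminescence (cellular ATP) after 24 h compound exposure at 37 C in complete medium; 2500 cells/well, 5 h settling beforehand. Concentration-response fitted to standard Hill equation for AC50. Tetraoctylammonium bromide served as positive control.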

[12] = qHTS assay for environmental chemicals that activate the Aryl hydrocarbon Receptor (AhR) signaling pathway (AID 651777); conditions: 1A2-DRE human hepatoma cells, luciferase, 24 h; activation: hits give high values; note: % of control where 0% means no effect; nearly all actives have a fitted effect of over 15% in size
How it was run: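 Induction of CYP1A2 transcription through AhR is detected by luciferase in 1A2-DRE hepatoma cells. Compounds or DMSO act for 24 hr at 37 C before a 30 min One-Glo step at room temperature.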

[13] = target: Mitogen-activated protein kinase 10 (Mus musculus) (UniProt Q61831); assay: JNK3 AlphaScreen Assay (AID 530; active = well fitted curve in either direction with a large enough effect, not every such curve was filed as active;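 note: kinase came from lysate of stimulated human HepG2 cells; signal reports phosphorylation of biotinylated GST-cJun 1-79 at Ser73 with 10 µM ATP; % is set by controls: 0 for no effect and ±100 for the full control effect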)
How it was run: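 Activity was read by AlphaScreen after JNK3-containing HepG2 lysate (cytokine pre-activated) phosphorylated biotinylated GST-cJun with 10 uM ATP at room temperature. Phospho-Ser73 cJun antibody with Protein-A acceptor beads provided detection.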

[14] = target: Cytochrome P450 1A2 (Homo sapiens) (UniProt P05177); assay: p450-cyp1a2 (AID 410; calls by dose curve;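 note: -100% = full effect of reference inhibitor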)
How it was run: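 O-Demethylation of luciferin 6' methyl ether by human CYP1A2 is monitored as luciferase luminescence. Substrate sits at Km (100uM); enzyme is 20nM. Values are scaled to 57 uM furafylline as maximal inhibition.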

[15] = target: Glucocorticoid receptor (Homo sapiens) (UniProt P04150); assay: GR-EFC Redistribution (AID 451; calls by dose curve; note: potency is the fitted concentration of half-maximal effect); conditions: CHO-K1 GR-EFC translocation, beta-gal luminescence, 2 h
How it was run: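 CHO-K1 cells expressing nuclear EA and GR-ED fragments of b-gal; compounds titrated up to 46 uM final, 2 h at 37 C. GR nuclear translocation read as complemented b-gal luminescence after 1 h RT detection.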

[16] = target: 3',5'-cyclic-AMP phosphodiesterase 4B (Homo sapiens) (UniProt Q07343); assay: qHTS Assay for Inhibitors of PDE-IV (AID 607; active = well fitted activation curve with a large enough effect in the main read-out, with a control signal flat, not every such curve was filed as active; note: % of control where 0% means no effect)
How it was run: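 The readout is membrane depolarisation from a cAMP-sensing CNG channel, detected with a potential dye at ex 535/em 590. Cells were HEK293-derived (endogenous PDE-IV) at 1000 cells/well, titrated up to 22.9 uM final.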

[17] = target: Cytochrome P450 2D6 (Homo sapiens) (UniProt P10635); assay: qHTS Assay for Inhibitors and Substrates of Cytochrome P450 2D6 (AID 891);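 note: luciferin methyl ether substrate demethylated by CYP2D6 with NADPH regeneration; % is set by controls: 0 for no effect and ±100 for the full control effect; nearly all actives have a fitted effect of over 60% in size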
How it was run: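 Luminescent read-out of luciferin formed by 5 nM human CYP2D6 demethylating 30 uM Luciferin-ME EGE (Km level) over 60 min at room temperature after NADPH regeneration addition. Data normalized to full inhibition by 1.43 uM quinidine.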

[18] = target: Cytochrome P450 2C19 (Homo sapiens) (UniProt P33261); assay: qHTS Assay for Inhibitors and Substrates of Cytochrome P450 2C19 (AID 899); note: % is set by controls: 0 for no effect and ±100 for the full control effect; nearly all actives have a fitted effect of over 60% in size
How it was run: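 Luminescent read-out of luciferin formed from Luciferin-H EGE (10uM, equal to KM). Enzyme 5nM in 50mM KPO4; compound added, 10 min at 37C, then NADPH regenerating system for 60 min at 37C. Full inhibition defined by 57uM ketoconazole.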

Chain of Cytochrome P450 3A4 (Homo sapiens) (P08684 whole entry, looked up): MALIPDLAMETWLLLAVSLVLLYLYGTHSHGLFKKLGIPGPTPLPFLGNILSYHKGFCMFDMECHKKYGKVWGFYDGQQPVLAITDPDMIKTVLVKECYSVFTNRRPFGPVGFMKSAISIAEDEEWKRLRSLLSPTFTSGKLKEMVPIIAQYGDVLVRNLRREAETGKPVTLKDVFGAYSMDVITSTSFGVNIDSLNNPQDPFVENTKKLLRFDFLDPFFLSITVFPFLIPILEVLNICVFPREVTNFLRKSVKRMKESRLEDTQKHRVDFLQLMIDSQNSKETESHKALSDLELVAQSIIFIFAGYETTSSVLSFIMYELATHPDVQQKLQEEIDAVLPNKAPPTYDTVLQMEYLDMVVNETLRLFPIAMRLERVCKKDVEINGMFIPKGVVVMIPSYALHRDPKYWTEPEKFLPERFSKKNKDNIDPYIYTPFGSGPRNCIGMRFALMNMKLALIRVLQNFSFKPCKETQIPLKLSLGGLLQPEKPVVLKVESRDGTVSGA
Chain of Cytochrome P450 2D6 (Homo sapiens) (P10635 whole entry, looked up): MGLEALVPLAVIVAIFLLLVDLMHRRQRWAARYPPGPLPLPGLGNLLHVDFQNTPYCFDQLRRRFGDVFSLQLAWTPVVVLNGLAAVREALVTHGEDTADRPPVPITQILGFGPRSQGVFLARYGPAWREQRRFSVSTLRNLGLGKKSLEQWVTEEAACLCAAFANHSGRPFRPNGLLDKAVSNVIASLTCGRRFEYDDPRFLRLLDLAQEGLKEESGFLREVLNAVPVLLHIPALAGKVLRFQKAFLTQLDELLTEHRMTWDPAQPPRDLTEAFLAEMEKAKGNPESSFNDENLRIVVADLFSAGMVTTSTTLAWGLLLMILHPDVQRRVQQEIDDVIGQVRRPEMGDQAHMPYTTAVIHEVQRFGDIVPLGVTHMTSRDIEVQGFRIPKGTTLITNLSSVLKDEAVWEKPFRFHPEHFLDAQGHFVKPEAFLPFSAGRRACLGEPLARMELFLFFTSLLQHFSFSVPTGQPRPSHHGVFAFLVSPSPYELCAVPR
Chain of Glucocorticoid receptor (Homo sapiens) (P04150 whole entry, looked up, the tested form may be a part): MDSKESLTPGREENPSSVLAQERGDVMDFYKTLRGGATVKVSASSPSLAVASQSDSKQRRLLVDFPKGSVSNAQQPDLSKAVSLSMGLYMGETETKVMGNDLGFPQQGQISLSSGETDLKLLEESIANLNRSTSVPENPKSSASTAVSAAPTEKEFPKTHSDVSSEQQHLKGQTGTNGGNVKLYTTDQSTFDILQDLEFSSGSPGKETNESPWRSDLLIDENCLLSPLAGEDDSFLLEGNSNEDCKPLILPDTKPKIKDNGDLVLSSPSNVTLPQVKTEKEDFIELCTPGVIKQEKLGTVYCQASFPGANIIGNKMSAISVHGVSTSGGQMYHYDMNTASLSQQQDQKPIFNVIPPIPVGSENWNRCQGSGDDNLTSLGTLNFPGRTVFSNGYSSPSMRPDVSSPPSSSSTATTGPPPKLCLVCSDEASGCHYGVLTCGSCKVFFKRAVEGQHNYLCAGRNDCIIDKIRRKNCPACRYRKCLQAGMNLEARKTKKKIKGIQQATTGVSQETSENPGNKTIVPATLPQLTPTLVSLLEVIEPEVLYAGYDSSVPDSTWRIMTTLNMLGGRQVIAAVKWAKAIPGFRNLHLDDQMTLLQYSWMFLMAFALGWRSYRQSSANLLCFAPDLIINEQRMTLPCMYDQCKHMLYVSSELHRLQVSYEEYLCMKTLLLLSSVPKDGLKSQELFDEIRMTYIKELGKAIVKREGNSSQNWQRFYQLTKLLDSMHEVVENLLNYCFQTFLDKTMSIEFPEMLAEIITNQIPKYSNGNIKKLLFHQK
Chain of 3',5'-cyclic-AMP phosphodiesterase 4B (Homo sapiens) (Q07343 whole entry, looked up): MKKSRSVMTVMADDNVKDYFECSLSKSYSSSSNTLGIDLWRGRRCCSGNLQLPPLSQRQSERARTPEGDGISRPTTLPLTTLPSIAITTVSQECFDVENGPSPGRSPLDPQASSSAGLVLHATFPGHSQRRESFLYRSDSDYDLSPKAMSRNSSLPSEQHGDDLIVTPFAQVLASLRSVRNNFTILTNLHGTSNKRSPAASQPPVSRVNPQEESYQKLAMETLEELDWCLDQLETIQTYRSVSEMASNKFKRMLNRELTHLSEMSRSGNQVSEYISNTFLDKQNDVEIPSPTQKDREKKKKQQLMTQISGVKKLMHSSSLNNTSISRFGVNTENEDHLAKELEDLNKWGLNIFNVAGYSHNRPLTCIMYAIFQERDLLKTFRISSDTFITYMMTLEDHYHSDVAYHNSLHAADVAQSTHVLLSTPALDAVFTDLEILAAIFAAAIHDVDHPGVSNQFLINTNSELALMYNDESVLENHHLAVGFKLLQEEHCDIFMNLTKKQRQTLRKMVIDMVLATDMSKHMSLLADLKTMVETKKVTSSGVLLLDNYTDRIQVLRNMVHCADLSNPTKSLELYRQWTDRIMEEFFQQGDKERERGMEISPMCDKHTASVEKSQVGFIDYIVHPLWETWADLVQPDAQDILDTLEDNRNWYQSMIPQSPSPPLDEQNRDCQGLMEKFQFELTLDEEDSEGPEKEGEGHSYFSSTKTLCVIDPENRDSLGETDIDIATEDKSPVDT
Chain of Cytochrome P450 2C19 (Homo sapiens) (P33261 whole entry, looked up): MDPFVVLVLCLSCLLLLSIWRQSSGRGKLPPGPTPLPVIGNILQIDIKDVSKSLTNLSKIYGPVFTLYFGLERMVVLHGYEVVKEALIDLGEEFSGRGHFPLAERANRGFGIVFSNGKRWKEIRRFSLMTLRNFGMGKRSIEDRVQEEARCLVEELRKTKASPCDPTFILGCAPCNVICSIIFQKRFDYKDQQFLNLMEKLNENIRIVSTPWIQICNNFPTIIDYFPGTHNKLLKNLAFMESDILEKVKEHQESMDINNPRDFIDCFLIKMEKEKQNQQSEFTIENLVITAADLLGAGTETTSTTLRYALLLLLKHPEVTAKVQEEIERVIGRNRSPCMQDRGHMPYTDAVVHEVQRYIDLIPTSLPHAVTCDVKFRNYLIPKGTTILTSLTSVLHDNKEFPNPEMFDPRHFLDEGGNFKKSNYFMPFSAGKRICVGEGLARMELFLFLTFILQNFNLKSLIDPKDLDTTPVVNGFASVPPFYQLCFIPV
Chain of Cytochrome P450 1A2 (Homo sapiens) (P05177 whole entry, looked up): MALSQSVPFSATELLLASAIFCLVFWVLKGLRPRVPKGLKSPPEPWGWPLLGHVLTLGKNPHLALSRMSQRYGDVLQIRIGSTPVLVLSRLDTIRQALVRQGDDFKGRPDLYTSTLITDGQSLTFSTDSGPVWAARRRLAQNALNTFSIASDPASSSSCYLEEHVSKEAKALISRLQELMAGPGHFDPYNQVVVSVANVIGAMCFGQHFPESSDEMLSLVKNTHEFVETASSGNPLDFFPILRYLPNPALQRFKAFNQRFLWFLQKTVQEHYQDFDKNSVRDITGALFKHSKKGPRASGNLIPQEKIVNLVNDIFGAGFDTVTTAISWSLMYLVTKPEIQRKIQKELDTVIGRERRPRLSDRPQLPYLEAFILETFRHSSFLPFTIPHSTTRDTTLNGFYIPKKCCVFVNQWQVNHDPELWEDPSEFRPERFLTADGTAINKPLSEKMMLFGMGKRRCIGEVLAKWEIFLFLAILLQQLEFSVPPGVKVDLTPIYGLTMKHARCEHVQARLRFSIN

Oc1c(Br)c(Br)c(Br)c(Br)c1Br
inactive: Potency [1] > 92 µM | Potency [3] > 92 µM | Potency [4] 57 µM | Potency [5] | Potency [6] | outcome [7] | outcome [8] | Potency [9] | Potency [10] | Potency [11] | activation [12] 0.143%
active: Potency [2] 39.1 µM

O=C(O)C1C(C(=O)O)C2(Cl)C(Cl)=C(Cl)C1(Cl)C2(Cl)Cl (centres undefined)
inactive: Potency [1] > 92 µM | Potency [2] > 92 µM | Potency [3] > 92 µM | Potency [4] > 92 µM | outcome [13] | Potency [5] | Potency [6] | outcome [7] | outcome [8] | Potency [9] | Potency [10] | Potency [11] | activation [12] 0.623%

Cc1ccc(O)cc1C
inactive: Potency [1] > 92 µM | Potency [2] > 92 µM | Potency [3] > 92 µM | Potency [4] > 92 µM | activation [12] 0.215%

CCCCCCCCn1sccc1=O
active: Potency [2] 7.52 µM | Potency [3] 10.7 µM | Potency [4] 14.2 µM | Potency [5] 12.6 µM | Potency [6] 12.6 µM | Potency [9] 12.6 µM | Potency [10] 25.1 µM | Potency [11] 6.31 µM
inactive: Potency [1] > 92 µM | outcome [13] | outcome [7] | outcome [8] | activation [12] 1.42% and -3.52%

C[C@@H]1CC[C@@]2(OC1)O[C@H]1[C@@H](O)[C@H]3[C@@H]4CC[C@H]5C[C@@H](O[C@@H]6O[C@H](CO)[C@H](O[C@@H]7O[C@H](CO)[C@@H](O)[C@H](O[C@@H]8OC[C@@H](O)[C@H](O)[C@H]8O)[C@H]7O[C@@H]7O[C@H](CO)[C@@H](O)[C@H](O[C@@H]8O[C@H](CO)[C@@H](O)[C@H](O)[C@H]8O)[C@H]7O)[C@H](O)[C@H]6O)[C@H](O)C[C@]5(C)[C@H]4CC[C@]3(C)[C@H]1[C@@H]2C
active: Potency [1] 19.9 µM | Potency [2] 0.573 µM | Potency [3] 24.4 µM | Potency [4] 28.5 µM | Potency [5] 7.94 µM | Potency [6] 31.6 µM | Potency [10] 7.94 µM | Potency [11] 20 µM
inactive: outcome [13] | outcome [7] | outcome [8] | Potency [9] | activation [12] -9.71%

CCN1C[C@@]2(COC(=O)c3ccccc3N3C(=O)C[C@H](C)C3=O)CC[C@H](OC)[C@@]34[C@@H]5CC6[C@@H](OC)C[C@@](O)([C@H]5[C@H]6OC)C(O)([C@@H]13)[C@@H](OC)[C@H]24
inactive: Potency [14] | Potency [15] > 46 µM | outcome [13] | outcome [16] | Potency [17] | Potency [18]

OC(c1ccc(Cl)cc1)(c1ccc(Cl)cc1)C(Cl)(Cl)Cl
inactive: Potency [1] > 92 µM | Potency [3] > 92 µM | Potency [4] > 92 µM | Potency [5] | Potency [6] | outcome [7] | outcome [8] | Potency [9] | Potency [10] | Potency [11]

CC(=O)[O-].CC(=O)[O-].O.O.[Cd+2]
inactive: Potency [1] > 92 µM | Potency [3] > 92 µM | outcome [13] | outcome [7] | outcome [8] | Potency [10] | Potency [11] | activation [12] 1.94%
active: Potency [5] 25.1 µM [primary cells of rat origin]

CC(C)CC(C)Nc1ccc(Nc2ccccc2)cc1 (centres undefined)
inactive: Potency [1] > 92 µM | Potency [6] | outcome [7] | outcome [8] | activation [12] 10.8%
active: Potency [2] 64.1 µM | activity change, negative = cytotoxicity [5] -106% | Potency [10] 50.1 µM | Potency [11] 39.8 µM

Clc1ccc(C(c2ccc(Cl)cc2)C(Cl)Cl)cc1
active: Potency [1] 55 µM | Potency [3] 45.4 µM | Potency [4] 43.5 µM | activity change, negative = cytotoxicity [5] -88.1%
inactive: Potency [6] | Potency [9] | Potency [11] | activation [12] 0.923% and 0.102%

O=CN1C[C@H]2C[C@@H](C1)c1cccc(=O)n1C2
inactive: Potency [14] | Potency [15] > 46 µM | outcome [13] | outcome [16] | Potency [17] | Potency [18]

N#CC(Cl)Cl
active: Potency [2] 6.52 µM
inactive: Potency [1] > 92 µM | Potency [3] > 92 µM | Potency [4] > 92 µM | outcome [13] | Potency [5] | Potency [6] | outcome [7] | outcome [8] | Potency [10] | Potency [11] | activation [12] 1.8%

N#CSCSC#N
inactive: outcome [13] | outcome [7] | outcome [8] | Potency [9] | activation [12] 3.48% and -14.5%
active: Potency [1] 14.4 µM | Potency [2] 3.31 µM | Potency [3] 41.4 µM | Potency [4] 14 µM | Potency [5] 5.01 µM | Potency [6] 12.6 µM | Potency [10] 25.1 µM | Potency [11] 10 µM
